Among the data in ChEMBL document CHEMBL1157539, “Thousands of chemical starting points for antimalarial lead identification” (Nature, 2010) are Inhibition values, retold here.

This experiment concerns HepG2. Nature of the experiment: GSK_TCMDC: Percent inhibition of human HepG2 cell line. Test compounds present at 10uM. Type of experiment: functional.
As to `Cc1ccc(/C=C/C(=O)NCCCCCN2CCCN(C(=O)Nc3ccc(Cl)c(Cl)c3)CC2)cc1`, the Inhibition (in general, the share of the control response that was lost under treatment) turned out to be 24%. In the case of `COc1ccc([N+](=O)[O-])cc1N(Cc1ccccc1-c1ccccc1)S(=O)(=O)c1ccc(C(F)(F)F)cc1[N+](=O)[O-]` it was 2%.

Regarding `Cc1noc(C)c1-c1cccc(CNCc2ccc(-c3cccc(-c4nc5cc(C(F)(F)F)ccc5[nH]4)c3)cc2)c1.O=C(O)C(F)(F)F`, the Inhibition was 37%.

Take `CCN(CC)CCCN1CCN(C(=O)c2cccc(-c3noc(C(F)(F)F)n3)c2)CC1`: the Inhibition was found to be 0%.

As to `COc1cc(C=Cc2ccc3ccccc3n2)cc(Br)c1OCC(=O)N(C)C`, the Inhibition stood at 28%. For `Cc1cc2nc(N=C3NC4(c5ccccn5)NC(=Nc5nc6cc(C)c(C)cc6[nH]5)NC4(c4ccccn4)N3)[nH]c2cc1C.O=C(O)C(F)(F)F` (configuration not stated) the value was 3%; for `CN(CCNCc1ccc(-c2cccc(-c3nc4ccccc4[nH]3)c2)cc1)S(C)(=O)=O.O=C(O)C(F)(F)F`, 9%. For `CN(CC1CCC(NC(=O)/C=C/c2ccc(Cl)c(Cl)c2)CC1)C1CCC(c2c[nH]c3ccccc23)CC1` (configuration not stated) the value was 53%. As to `COc1ccc2ccccc2c1CON1C(=N)N=C(N)NC1(C)C.Cl`, the Inhibition was 25%. In the case of `O=C(NC1CC1c1ccccc1)N(CCCn1ccnc1)Cc1csc(-c2ccc(CNCc3ccccc3)cc2)n1.O=C(O)C(F)(F)F` (configuration not stated) it was 6%; in that of `CC(Oc1cc(-n2cnc3ccc(NC(=O)CCN4CCCCC4)cc32)sc1C(N)=O)c1ccccc1Cl` (configuration not stated), 95%; in that of `COc1ccc(NC(=O)Nc2ccc(-c3cccc(-c4nc5ccccc5[nH]4)c3)cc2)cc1`, 44%.
